PubChem BioAssay
Where “and” joins values, the source holds several entries; their conditions need not be identical. Identical values can stand only once. Calls of active or inactive are those of the source. No rule for the calls is given here.

How the values were obtained:
[1] = test system: Botulinum neurotoxin type F light chain protease (Clostridium botulinum); test: Botulinum neurotoxin type F light chain protease inhibition, multiplex microsphere flow cytometry, validation set (AID 588459); conditions: multiplex microsphere protease substrate cleavage assay, at 10 µM, active compounds read high
[2] = target: Botulinum neurotoxin type A (Clostridium botulinum) (UniProt P0DPI0); test: BoNT/A light chain protease inhibitors, biochemical, multiplex microsphere flow cytometry, validation set (AID 588460); conditions: at 10 µM, active compounds read high
[3] = target: Lethal factor (Bacillus anthracis) (UniProt P15917); test: Lethal factor protease inhibitors, Bacillus anthracis, multiplex microsphere cleavage assay, validation set (AID 588461); conditions: flow cytometry, at 10 µM, active compounds read high

| Compound | inhibition [1] | inhibition [2] | inhibition [3] |
| --- | --- | --- | --- |
| CC(=O)Nc1ccccc1C(=O)C(=O)Nc1ccccc1 | 2.1% (inactive) | 0.9% (inactive) | -1.5% (inactive) |
| OC(C#CCN1CCCC1)(c1ccccc1)c1cccnc1 (configuration not stated) | -1% (inactive) | -1% (inactive) | -1.1% (inactive) |
| O=C(O)C1Cc2ccccc2CN1S(=O)(=O)c1ccccc1 (configuration not stated) | 0.8% (inactive) | 0.6% (inactive) | -3.3% (inactive) |
| O=Cc1ccc(N2CCCCC2)cc1 | -0.8% (inactive) | -0.3% (inactive) | -1.6% (inactive) |
| NC(=O)C1CCCNC1 (configuration not stated) | 1.6% (inactive) | -0.4% (inactive) | 5.4% (inactive) |
| COc1ccc(O)c(N)c1 | -8.6% (inactive) | -3.6% (inactive) | -19.6% (inactive) |
| NS(=O)(=O)c1cc2c(cc1Cl)NC(C1C[C@H]3C=C[C@@H]1C3)NS2(=O)=O (some centres not stated) | 1.4% (inactive) | 1% (inactive) | -3.2% (inactive) |
| COc1ccc(CCNC(=O)C(=O)Nc2ccc3c(c2)OCO3)cc1OC | 1.8% (inactive) | -0.8% (inactive) | -0.3% (inactive) |
| CCc1cc(/C(Cc2ccccn2)=N\O)c(O)cc1O | -2.8% (inactive) | -2.8% (inactive) | -5.1% (inactive) |
| CN(C)c1ccc(CNCCC(Cc2ccccc2)c2ccco2)cc1 (configuration not stated) | -4.5% (inactive) | -0.8% (inactive) | -8.8% (inactive) |
| CN1C(=O)NC(c2ccc(O)cc2)C2=C1CN(c1cccc3ccccc13)C2=O (configuration not stated) | 3.2% (inactive) | -1% (inactive) | -10.8% (inactive) |
| O=C(CC(C(=O)O)c1c[nH]c2ccccc12)c1ccccc1 (configuration not stated) | 0.3% (inactive) | 2% (inactive) | 6.4% (inactive) |
| O=[N+]([O-])c1ccc(O)c2ncccc12 | -1.5% (inactive) | -3.7% (inactive) | -2.8% (inactive) |
| C#CCN1C(=O)C(O)(CC(=O)c2ccc(OC)c(OC)c2)c2ccccc21 (configuration not stated) | 2.3% (inactive) | -1.3% (inactive) | 2% (inactive) |
| CC(=O)O[C@]1(C(C)=O)CC[C@H]2[C@@H]3C[C@H](C)C4=CC(=O)CC[C@]4(C)[C@H]3CC[C@@]21C | 0.4% (inactive) | -1.6% (inactive) | -5.5% (inactive) |
| C=CCn1c(N2CCCCCC2)nc2c1c(=O)n(C)c(=O)n2C | 0.2% (inactive) | 1.4% (inactive) | -4.7% (inactive) |
| Nc1ccn([C@@H]2O[C@H](CO)[C@@H](O)[C@@H]2O)c(=O)n1 | -1.4% (inactive) | -0.7% (inactive) | -1.8% (inactive) |
| Cc1ccc(N2C(=O)c3ccccc3C2=O)cc1C | -0.3% (inactive) | 0.5% (inactive) | -0.8% (inactive) |
| COc1cc2c3c(c1)C(C)CC(C)(C)N3C(=O)C2=O (configuration not stated) | -6.7% (inactive) | -1.3% (inactive) | -5.6% (inactive) |
| O=C(/C=C/c1ccc(Cl)cc1)NCCc1ccccc1 | -4% (inactive) | 0.4% (inactive) | 2.3% (inactive) |
| CN1CCN(CCCN2c3ccccc3Sc3ccc(Cl)cc32)CC1 | -3.9% (inactive) | -3.2% (inactive) | -10.3% (inactive) |
| Cc1cc(OC(=O)CNC(=O)OC(C)(C)C)c2c(C)cc(=O)oc2c1 | -0.2% (inactive) | -0.7% (inactive) | 5.4% (inactive) |

| Compound | inhibition [1] | inhibition [2] | inhibition [3] |
| --- | --- | --- | --- |
| CO/N=C(\C(=O)N[C@@H]1C(=O)N2C(C(=O)O)=C(COC(C)=O)CS[C@H]12)c1csc(N)n1 (stereo in doubt) | 2.7% (inactive) | -1.1% (inactive) | -5.4% (inactive) |
| CC(C)CN1CC(C(=O)O)CC1=O (configuration not stated) | 3.8% (inactive) | -1.3% (inactive) | 1.5% (inactive) |
| COc1cc(C(=O)N/C(=C\c2cn(C)c3ccccc23)C(=O)NCCCO)cc(OC)c1OC | 2% (inactive) | -1.2% (inactive) | -2.5% (inactive) |
| Oc1[nH]c2ccccc2c1N=Nc1ccccc1 | -2.7% (inactive) | -0.4% (inactive) | 1.4% (inactive) |
| COc1cc2c3c(c1)C1(C(=O)N3C(C)(C)C=C2C)C(C#N)=C(N)Oc2cc(C)oc(=O)c21 (configuration not stated) | 0.4% (inactive) | 2.4% (inactive) | -3.3% (inactive) |
| Cc1ccc2[nH]c3c(c2c1)CN(C(=O)CN1CCSCC1)CC3 | 61.5% (active) | 3.7% (inactive) | 11.6% (inactive) |
| CC/C(=C(\c1ccc(O)cc1)c1ccc(OCCN(C)C)cc1)c1ccccc1 | 2.7% (inactive) | -0.2% (inactive) | -2.3% (inactive) |
| CC(=O)N(C(C)=O)c1nc2nc(C)cc(C)n2n1 | 5.2% (inactive) | 0.6% (inactive) | 1.4% (inactive) |
| C[C@]12CCC(=O)C=C1CC[C@@H]1[C@@H]2[C@@H](O)C[C@@]2(C)[C@H]1CC[C@]2(O)C(=O)CO | 2.1% (inactive) | -1.4% (inactive) | -10.2% (inactive) |
| Cc1ccccc1NC(=O)C1c2ccccc2Oc2ccccc21 | 0.4% (inactive) | -0.3% (inactive) | 6.3% (inactive) |
| COCC1CCCN(Cc2cn[nH]c2-c2cc3ccccc3o2)C1 (configuration not stated) | -0.1% (inactive) | -1.5% (inactive) | -3.9% (inactive) |
| COc1cc(CNc2ccc(C)c(C)c2)cc(OC)c1OC | 1.8% (inactive) | 0.5% (inactive) | -8.9% (inactive) |
| COc1ccc2c(c1)CC[C@@H]1[C@@H]2CC[C@]2(C)C(=O)CC[C@@H]12 | -4% (inactive) | -1.5% (inactive) | -5% (inactive) |
| CC1=CC2(O)OCCN(CCO)C2=CC1=O (configuration not stated) | -1.5% (inactive) | -1% (inactive) | 2.5% (inactive) |
| Cc1ccc(Cl)c(Nc2ccccc2C(=O)O)c1Cl | -4.5% (inactive) | 0.2% (inactive) | 0.3% (inactive) |
| NC(=O)c1ncn([C@@H]2O[C@H](CO)[C@@H](O)[C@H]2O)c1O | -1.3% (inactive) | -1.9% (inactive) | -13.3% (inactive) |
| O=C(Nc1ccccc1C(=O)N1CCCCCC1)c1ccccc1Cl | -2.3% (inactive) | 0% (inactive) | -1.1% (inactive) |
| C[N+](C)(C)CCOP(=O)([O-])OC[C@H](O)CO | 1.7% (inactive) | -0.4% (inactive) | 3.2% (inactive) |
| COc1ccccc1C(=O)c1cc2ccc(O)cc2oc1=O | -0.4% (inactive) | 0.1% (inactive) | 2.7% (inactive) |
| COc1cc(OC)cc(C(C)=O)c1 | -1.9% (inactive) | -1.3% (inactive) | -0.1% (inactive) |
| CN(C)CCC=C1c2ccccc2CCc2ccccc21 | 1.3% (inactive) | 0.2% (inactive) | 0.7% (inactive) |
| COC(=O)c1cc(C(=O)NCCC(C)C)cc([N+](=O)[O-])c1 | -5.3% (inactive) | -2.3% (inactive) | 2.1% (inactive) |

| Compound | inhibition [1] | inhibition [2] | inhibition [3] |
| --- | --- | --- | --- |
| CC1(C)S[C@@H]2[C@H](NC(=O)[C@H](N)c3ccccc3)C(=O)N2[C@H]1C(=O)O | 2.6% (inactive) and -3.6% (inactive) | 2.2% (inactive) and -0.7% (inactive) | 5% (inactive) and -3% (inactive) |
| Cn1cc(/C=C/C(=O)c2ccccc2)c2ccccc21 | -4.2% (inactive) | -0.5% (inactive) | -5.4% (inactive) |
| COc1ccc(S(=O)(=O)NCc2ccco2)c2ccccc12 | 4.7% (inactive) | 0.4% (inactive) | 1% (inactive) |
| CC(C)(C)NCC(O)COc1ccccc1C(=O)CCc1ccccc1 (configuration not stated) | -5.8% (inactive) | -2% (inactive) | -4.9% (inactive) |
| CN(C)c1cc(NC(=O)CN2CCOCC2)c2ccccc2n1 | 0% (inactive) | -1.5% (inactive) | -4.6% (inactive) |
| CC1=C(C)C(=O)C(CCCCC#CCCCC#CCO)=C(C)C1=O | -2.1% (inactive) | 0.4% (inactive) | -2.3% (inactive) |
| Nc1[nH]c(=O)ncc1F | 1.1% (inactive) | -0.5% (inactive) | 0% (inactive) |
| OC(CCCN1CCCCC1)(c1ccccc1)c1ccccc1 | 3.3% (inactive) | 0% (inactive) | 7.6% (inactive) |
| Cc1cccc(-n2c(Cc3ccccc3)n[nH]c2=S)c1 | -1.9% (inactive) | -0.5% (inactive) | -2.9% (inactive) |
| CN1C(=O)C(O)(CC(=O)/C=C/C=C/c2ccccc2)c2ccccc21 (configuration not stated) | -1.9% (inactive) | -0.3% (inactive) | -0.3% (inactive) |
| Cc1nnc(SCC(=O)N2CCCC(C(=O)c3ccc(Cl)cc3)C2)o1 (configuration not stated) | 2.8% (inactive) | 0.9% (inactive) | -6.4% (inactive) |
| Cc1oc(/C=N/NC(=O)CC2(C)OCCO2)cc1Br | 3.9% (inactive) | 0.6% (inactive) | 3.2% (inactive) |
| CC(C)COCC1CC2(CC(C)(c3csc(N)n3)OC2=O)C(=O)O1 (configuration not stated) | -3.2% (inactive) | -1.9% (inactive) | 9.1% (inactive) |
| COc1ccc(O)c(C(=O)/C=C/c2cc3ccccc3o2)c1 | -0.1% (inactive) | 0% (inactive) | -3.5% (inactive) |
| Cc1ccnc(NS(=O)(=O)c2ccc(N)cc2)n1 | 5.2% (inactive) | -0.3% (inactive) | -1.5% (inactive) |
| COC(=O)c1cc(OC)c(OC)cc1NC(=O)CN1C(=O)c2ccccc2C1=O | -3.5% (inactive) | -1% (inactive) | -5.5% (inactive) |
| CCNC(=O)C12CCC(C)(C(=O)O1)C2(C)C (configuration not stated) | -1% (inactive) | -1% (inactive) | -7.4% (inactive) |
| O=C(O)/C=C/c1ccc(O)c(O)c1 | -0.3% (inactive) | -0.4% (inactive) | -1.7% (inactive) |
| O=C(NC(=S)N1CCCCC1)c1cccnc1 | 1.2% (inactive) | 1% (inactive) | -4.6% (inactive) |
| CCOC(=O)c1ccc(N2C(=O)C(CC(=O)NC)N(CCc3ccc(OC)c(OC)c3)C2=S)cc1 (configuration not stated) | -0.6% (inactive) | -0.4% (inactive) | -10.1% (inactive) |
